Rows were chosen to be rich in hits. Some 0.84% of all compounds tested hit in one or more screens of this group.
COUP-TFII inh – NR2F2 (human) inhibition, primary screen. P24468. HEK293T NGFI-A luciferase reporter, luminescence. inhibition, % at 8.6 µM. 0.7% of 370,000 active;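 active means inhibition above a per-plate cutoff, mean inhibition of test wells between control levels plus 3 SD, cut at about 38% in these data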;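 further: cells cotransfected with COUP-TFII expression vector driving the NGFI-A reporter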
SRC2 inh – inhibits human steroid receptor coactivator 2; HEK293 GAL4-SRC2 luciferase reporter, luminescence; Q15596; 0.17% of 370,000 active; AID 651957; inhibition, % at 9 µM;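 active means inhibition above the mean inhibition of all tested compounds plus 3 SD, set per campaign, cut at about 52% in these data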
NCOA1 inh – inhibits human SRC1 coactivator; AID 588354; inhibition, % at 3.6 µM; Q15788; HEK293 GAL4-SRC1 luciferase reporter, luminescence; 0.12% of 360,000 active;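 active means inhibition above the campaign mean plus 3 SD, with each screening campaign given its own cutoff, cut at about 60% in these data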
SRC3 inh – inhibitors of human steroid receptor coactivator 3 (SRC3) | AID 588352 | HEK293 GAL4-SRC3 luciferase reporter, luminescence | Q9Y6Q9 | 0.17% of 360,000 active | inhibition, % at 3.6 µM;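 active means inhibition above a per-campaign cutoff, the mean of all compounds plus 3 SD, cut at about 60% in these data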;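 further: higher means less SRC3-driven luciferase light from the GAL4 reporter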
NR5A2 inv ag – suppresses constitutive activity of human LRH-1; 0.13% of 360,000 active; AID 602396; inhibition, % at 3.6 µM; HEK293T StAR-luciferase reporter, LRH-1 transfected, 24 h; O00482;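 active means inhibition above the mean inhibition of all tested compounds plus 3 SD, cut at about 73% in these data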
Target sequence (O00482 whole entry, looked up): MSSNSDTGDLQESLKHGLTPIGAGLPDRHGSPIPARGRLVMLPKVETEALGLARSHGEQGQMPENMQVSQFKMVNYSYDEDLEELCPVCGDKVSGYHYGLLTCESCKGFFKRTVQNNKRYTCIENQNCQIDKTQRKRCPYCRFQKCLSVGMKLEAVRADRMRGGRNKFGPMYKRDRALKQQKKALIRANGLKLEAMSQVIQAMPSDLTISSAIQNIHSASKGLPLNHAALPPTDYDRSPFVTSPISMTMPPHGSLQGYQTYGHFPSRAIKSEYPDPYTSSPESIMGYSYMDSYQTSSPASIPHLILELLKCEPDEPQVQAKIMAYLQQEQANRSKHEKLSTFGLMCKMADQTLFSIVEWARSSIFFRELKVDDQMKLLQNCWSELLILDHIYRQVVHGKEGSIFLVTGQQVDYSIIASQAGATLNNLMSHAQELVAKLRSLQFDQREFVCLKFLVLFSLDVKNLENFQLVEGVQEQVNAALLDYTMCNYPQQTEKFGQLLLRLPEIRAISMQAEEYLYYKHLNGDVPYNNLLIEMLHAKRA
Gal4-VP16 ctr – counter-screen for COUP-TFII antagonists: inhibitors of VP16. HEK293 Gal4-VP16 luciferase reporter, luminescence. inhibition, % at 8.5 µM. shares compounds with COUP-TFII inh. 25% of 2,500 active; in the data active means inhibition above about 13%
NR2F2 inh conf – confirmation of human COUP-TFII (NR2F2) inhibitors; shares compounds with COUP-TFII inh; HEK293 NGFI-A luciferase reporter, luminescence; inhibition, % at 8.5 µM; 45% of 2,500 active; AID 687008;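 active means mean inhibition over three repeats above a set limit taken from the earlier primary screen, cut at about 38% in these data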
Large screens that a line does not name were inactive (follow-up assays come after a bar, where shown); ! = a repeat was not active.

Brc1ccc(N/N=C(/N=Nc2nn[nH]n2)c2ccccc2)cc1	SRC3 inh 63
CCCN(CCC)CCCNC(=O)c1cc2cc3ccc(OC)cc3nc2o1	none
COc1ccc(C(=O)Nc2ccc(S(=O)(=O)N3CCc4ccccc43)cc2)cc1	COUP-TFII inh 59 | Gal4-VP16 ctr inactive | NR2F2 inh conf 42
CC(=O)c1ccc(N2CCN(S(=O)(=O)c3ccc4c(c3)CC(C)N4C(=O)C3CC3)CC2)cc1 (centres undefined)	none
COc1ccc(CNc2ncnc3sccc23)cc1	COUP-TFII inh 49 | Gal4-VP16 ctr inactive | NR2F2 inh conf 39
COc1ccc(-n2c(SCC(=O)Nc3ccc4cn[nH]c4c3)nnc2-c2ccccc2)cc1	none (no result: NCOA1 inh, SRC3 inh, NR5A2 inv ag)
CCN(CC(=O)Nc1ccc(NC(C)=O)cc1)C(=O)c1ccc(COc2ccc(C(C)(C)C)cc2)cc1	COUP-TFII inh 51 | Gal4-VP16 ctr inactive | NR2F2 inh conf 38
CN1CCN(Cc2c(O)ccc3occ(C(=O)c4ccccc4)c23)CC1	none
Cc1cccn2cc(-c3ccc(NC(=O)Cc4ccccc4)cc3)nc12	COUP-TFII inh 54.0 | Gal4-VP16 ctr inactive | NR2F2 inh conf inactive
COC(=O)C1CN(Cc2cn(Cc3ccc(C)cc3)nn2)CCS(=O)(=O)N1Cc1ccc(OC)cc1 (centres undefined)	none (no result: NCOA1 inh, SRC3 inh, NR5A2 inv ag)
Cc1cccc(C(=O)O/N=C(\N)c2ccccn2)c1	COUP-TFII inh 47 | Gal4-VP16 ctr inactive | NR2F2 inh conf inactive
N=c1c2c(n(Cc3ccc(F)cc3)c3c1CCC3)CCCC2	COUP-TFII inh 39 | Gal4-VP16 ctr inactive | NR2F2 inh conf inactive
CCOC(=O)C1CCCN(S(=O)(=O)c2ccc(S(=O)(=O)N(CC)CC)cc2)C1 (centres undefined)	COUP-TFII inh 68.0 | Gal4-VP16 ctr inactive | NR2F2 inh conf 65.7
C=CC(=O)Nc1ccc(Nc2nc(NC3CCC(N(C)C)CC3)nc3c2ncn3C(C)C)cc1 (centres undefined)	NCOA1 inh 86, SRC3 inh 84, NR5A2 inv ag 97 (no result: COUP-TFII inh, SRC2 inh)
CC(C)OC(=O)CSc1nc(N)c(C#N)c(-c2cccs2)c1C#N	COUP-TFII inh 45 | Gal4-VP16 ctr inactive | NR2F2 inh conf inactive
O=C(CSc1nc2ccccc2n1Cc1ccccc1)NN=C/C=C/c1ccccc1	none (no result: NCOA1 inh, SRC3 inh, NR5A2 inv ag)
O=C(N/N=C\c1c(O)ccc2ccccc12)c1ccc(O)cc1	none
N#CC(C#N)=C(Nc1ccc(F)cc1)SCc1cccc(Br)c1	COUP-TFII inh 52 | Gal4-VP16 ctr inactive | NR2F2 inh conf 38
CC1(C(=O)Nc2cccc(C#N)c2)CCN1C(=O)Cc1ccc(-c2ccccc2)cc1 (centres undefined)	COUP-TFII inh 52 | Gal4-VP16 ctr inactive | NR2F2 inh conf inactive
CCOC(=O)C1CCN(S(=O)(=O)c2ccc3c(c2)N(C(C)=O)CC(C)S3)CC1 (centres undefined)	COUP-TFII inh 49 | Gal4-VP16 ctr inactive | NR2F2 inh conf inactive
CCOc1ccccc1NC(=O)c1cnc2n(c1=O)CCS2	none
COc1cc(NC(=O)CSc2nc3[nH]ncc3c(=O)n2-c2ccccc2C)cc(OC)c1OC	none
Cc1cc(C)cc(Nc2nc(-c3ccc(S(=O)(=O)N4CCCC4)cc3)cs2)c1	none
C=CCN1C(C(=O)OC)CN(Cc2cn(CCC3OCCO3)nn2)CCS1(=O)=O (centres undefined)	none (no result: NCOA1 inh, SRC3 inh, NR5A2 inv ag)
COc1ccc(CCNC(=O)CCNC(=O)c2ccc([N+](=O)[O-])cc2)cc1	COUP-TFII inh 38.5 | Gal4-VP16 ctr inactive | NR2F2 inh conf inactive
C#CC(=O)N(c1ccc(OC)c(OC)c1)C(C(=O)NC1CCCC1)c1cccs1 (centres undefined)	none
C=C1C(=O)[C@]23C[C@H]1CC[C@H]2[C@]1(C)CCC[C@@](C)(C(=O)OC)[C@H]1C[C@@H]3O	COUP-TFII inh 94, SRC2 inh 84 (no result: NCOA1 inh, SRC3 inh, NR5A2 inv ag) | Gal4-VP16 ctr 71 | NR2F2 inh conf 60
N=c1c2c(n(Cc3cccc(Cl)c3)c3c1CCC3)CCCC2	COUP-TFII inh 65, NR5A2 inv ag 75 | Gal4-VP16 ctr 13 | NR2F2 inh conf 47
Nc1ccn([C@@H]2O[C@H](C(=O)N[C@H](Cc3ccccc3)C(=O)NCC(F)(F)F)[C@@H](O)[C@H]2O)c(=O)n1	none (no result: NCOA1 inh, SRC3 inh, NR5A2 inv ag)
Nc1nc(F)nc2c1ncn2[C@@H]1O[C@H](CO)[C@@H](O)[C@H]1O	COUP-TFII inh 82, SRC2 inh 69, NCOA1 inh 88, SRC3 inh 92, NR5A2 inv ag 102 | Gal4-VP16 ctr 55 | NR2F2 inh conf 65
CCOC(=O)/C(=C/C=C1\Sc2cc(C)c(C)cc2N1CC)C(C)=O	none
COc1cc(-c2coc3c(C(=O)NCc4ccc(OC)c(OC)c4)cccc23)ccc1O	COUP-TFII inh 67 | Gal4-VP16 ctr inactive | NR2F2 inh conf 63
CCOc1ccc(-c2cc(CCCC(=O)Nc3cccc(OC)c3)no2)cc1	COUP-TFII inh 42, SRC2 inh 55 | Gal4-VP16 ctr inactive | NR2F2 inh conf inactive
O=C(Nc1cccc(S(=O)(=O)c2cccc(NC(=O)c3ccco3)c2)c1)c1ccco1	COUP-TFII inh 70 | Gal4-VP16 ctr inactive | NR2F2 inh conf inactive
C/C(=N/NC(=O)CN1CCN(Cc2ccccc2Cl)CC1)c1cccc(O)c1	none (no result: NCOA1 inh, SRC3 inh, NR5A2 inv ag)
CC(=O)Nc1sc2c(c1-c1nc3ccccc3s1)CNC2	none (no result: SRC2 inh, NCOA1 inh, SRC3 inh, NR5A2 inv ag)
CC(Oc1ccc(Cl)cc1Cl)c1nc(-c2ccc(NC(=O)c3cccnc3)cc2)no1 (centres undefined)	none
O=C(NCCc1ccccc1)OCc1cn(-c2cccc(C(F)(F)F)c2)nn1	none (no result: NCOA1 inh, SRC3 inh, NR5A2 inv ag)
COc1ccc(CN(C)C(=O)c2cccc(S(=O)(=O)N3CCN(c4ccccc4)CC3)c2)c(OC)c1OC	COUP-TFII inh 41.1 | Gal4-VP16 ctr inactive | NR2F2 inh conf inactive
COc1cccc(NC(=O)c2ccc(CN3CCc4ccccc4C3)cc2)c1	COUP-TFII inh 54 | Gal4-VP16 ctr inactive | NR2F2 inh conf inactive
O=C(NC1CCN(Cc2ccccc2)CC1)c1ccc(S(=O)(=O)NCc2ccco2)cc1	COUP-TFII inh 47.7 | Gal4-VP16 ctr inactive | NR2F2 inh conf inactive
CC(=O)N1CCN(c2cc(-c3ccco3)nc3cc(-c4ccccc4)nn23)CC1	none (no result: SRC2 inh, NCOA1 inh, SRC3 inh, NR5A2 inv ag)
COc1ccc(-c2c(Cc3ccccc3)nc(NC(=O)c3ccccc3)n2Cc2ccc(OC)cc2OC)cc1	none (no result: NCOA1 inh, SRC3 inh, NR5A2 inv ag)
CC1CCCCN1C(=O)c1ccc(CNC(=O)c2cccc(Br)c2)cc1 (centres undefined)	none (no result: NCOA1 inh, SRC3 inh, NR5A2 inv ag)
COc1ccccc1/C=N/NC(=O)c1ccc(C)nc1	none
CSc1ccccc1NC(=O)COc1ccc(Cl)cc1Cl	none
COc1cccc(CNc2nc3cc(-c4cnn(Cc5ccccc5)c4)sc3c(=O)n2C)c1	COUP-TFII inh 79 | Gal4-VP16 ctr 17 | NR2F2 inh conf 54
CC(C)(C)c1ccc(C(O)c2ncc(-c3ccccc3)[nH]2)cc1 (centres undefined)	none
